Assay outcomes: PubChem, National Center for Advancing Translational Sciences (NCATS)
A selection: hits, their analogues and other compounds. The true share with any hit is near 2.1%.
PTAP TSG101 blk = blocks PTAP/TSG101 interaction to inhibit HIV-1 budding; Q99816; Fluorescence polarization, FITC-PTAP peptide / Tsg101 binding; Potency, µM (titrated, usually from 115 µM), inactives show top-dose activity change, negative = inhibition, usual class: inhibitors; 340,000 tested, under 10 active; active = well fitted inhibition curve with a large enough effect in the main read-out, with a control signal flat, not every such curve was filed as active; inconclusive = small, poorly fitted or top-dose-only effect, or effect the other way, or a change in a side signal; inactive = no such curve, though single readings can be large or run the other way; also: % of control where 0% means no effect
Target sequence (Q99816 whole entry, looked up): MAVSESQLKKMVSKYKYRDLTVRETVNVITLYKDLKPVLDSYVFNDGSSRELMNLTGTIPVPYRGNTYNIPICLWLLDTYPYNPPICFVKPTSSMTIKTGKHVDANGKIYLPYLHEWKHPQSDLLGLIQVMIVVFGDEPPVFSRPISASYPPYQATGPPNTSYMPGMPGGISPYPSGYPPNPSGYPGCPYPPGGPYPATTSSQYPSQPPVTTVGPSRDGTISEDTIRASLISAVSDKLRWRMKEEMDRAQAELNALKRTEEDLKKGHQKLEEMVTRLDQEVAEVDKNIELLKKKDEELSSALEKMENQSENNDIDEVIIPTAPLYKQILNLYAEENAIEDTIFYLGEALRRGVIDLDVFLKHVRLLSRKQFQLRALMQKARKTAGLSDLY
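Steps: Tsg101 binding domain dispensed (10 uM final), compounds pinned in DMSO, FITC-labeled PTAP-motif peptide added (50 nM final); after 20 min binding at room temperature, polarization measured.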
TDP-43 yeast inh = TDP-43 toxicity inhibition in yeast. TDP-43 expressing yeast growth rescue, BacTiter-Glo, 24 h. Potency, µM (titrated, usually from 46.1 µM), inactives show top-dose growth rescue (activation), usual class: activators. hit rate 1.8% among 410,000. AID 652104; also: % of control where 0% means no effect; nearly all actives have a fitted effect of over 50% in size
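Readout is BacTiter-Glo luminescence of cell growth, so inhibitors register as activators. TDP-43-expressing yeast at OD600=0.02 in galactose medium, after raffinose pregrowth to mid-log, were incubated with compound for 24 hr at 30 deg C.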
FUS yeast rescue = suppressors of FUS proteinopathy in yeast; S. cerevisiae FUS-expressing, growth rescue, OD600, 24 h; Potency, µM (highest dose often 76.6 µM), usual class: activators; hit rate 0.24% among 390,000; AID 1347120;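 also: plate controls were DMSO vehicle for no effect and reference control for full effect; nearly all actives have a fitted effect of over 55% in size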
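FUS-expressing yeast, raffinose-pregrown, induced in 2% galactose minimal medium at OD 0.005; compounds in a dilution series, 24hr at 30C. Growth restoration read as absorbance at 600 nm. CP55940 positive control, DMSO negative.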
aSyn rescue = alpha-synuclein toxicity inhibition in yeast | AID 652106 | Potency, µM (top dose mostly 46.1 µM), inactives show top-dose growth rescue (activation), usual class: activators | hit rate 0.14% among 370,000 | Yeast expressing alpha-synuclein, growth rescue, BacTiter-Glo, 24 h; also: % of control where 0% means no effect; nearly all actives have a fitted effect of over 65% in size
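Screening used galactose-induced yeast with toxic alpha-synuclein levels, exposed to compound for 24 hr at 30 deg C. Cell growth, read with BacTiter-Glo luminescence, gave the measured signal.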
Abeta rescue = compounds reversing amyloid beta toxicity in yeast. yeast expressing A-beta42, growth rescue, OD600, 48 h; response scale: 0% DMSO, 100% iron-clioquinol control. Potency, µM (doses to about 46.1 µM), most hits filed as activators. hit rate 0.063% among 410,000. AID 1347071; also: nearly all actives have a fitted effect of over 55% in size
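Yeast growth medium received pinned compounds, then yeast cells expressing toxic A-beta were added; plates incubated at 30 C for 48 hr. Growth read as absorbance at 600 nm, normalized to DMSO and equimolar FeCl3 plus clioquinol controls.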
Starred values were filed as active, the others as inactive; i = inactive; u = inconclusive; x = no result given; [ ] = another dose, or the depositor's remark. Unless noted, calls follow the shape of the dose curve; as a rule, active = well fitted curve in the direction sought with a large enough effect; inconclusive = small, poorly fitted or top-dose-only effect, or another doubt; inactive = no such curve, though single readings can be large; an effect the other way counts as inactive or inconclusive. Potency is read from the fitted curve at half-maximal effect.

SMILES	PTAP TSG101 blk	TDP-43 yeast inh	FUS yeast rescue	aSyn rescue	Abeta rescue
COc1cccc(C2=NO[C@@H]3C(=O)N(Cc4ccccc4)C(=O)[C@H]23)c1OC	-4%	13µM*	i	-1%	i
CN1/C(=C/C(=O)c2nc(S(C)(=O)=O)ncc2Cl)C(C)(C)c2ccccc21	-2%	13µM*	x	4%	i
COc1ccc2c(-c3ccccc3)cc(SCC(=O)NC(N)=O)nc2c1	-3%	3%	i	-1%	i
CCOC(=O)c1cnc2ccc(OCC)cc2c1N1CCN(c2ccccc2OC)CC1	-5%	35µM*	i	8%	i
FC(F)(F)c1cccc(N2CCN(c3ncnc4c3nc3n4CCCC3)CC2)c1	x	16µM*	i	x	i
CC(C)NC(=S)NC(=O)c1ccc(-c2ccccc2)cc1	0%	18µM*	i	-17%	i
Cc1c(Cl)cccc1-n1nnc(-c2nc(-c3ccc4c(c3)OCO4)no2)c1C	x	u	i	x	i
CCn1c(=O)c2cc(C(=O)NCc3ccc(F)cc3Cl)sc2c2ccccc21	x	-7%	i	x	i
Cc1ccc(O)c(-c2cc(-c3ccccc3[N+](=O)[O-])[nH]n2)c1	-2%	u	x	22µM*	i
O=C(Nc1ccc(Cl)cc1)N1CCC(c2nc(-c3ccccc3Cl)no2)CC1	-9%	18µM*	i	14%	i
CC1CCN(CCCNS(=O)(=O)c2cc3c(cc2Br)CCN3C(=O)C2CC2)CC1	x	x	i	x	x
CCOC(=O)Nc1cccc(OCC(=O)Nc2ccccc2OC)c1	-1%	16µM*	i	-7%	i
O=C(/C=C/c1ccc2c(c1)OCCCO2)c1ccccc1O	0%	13µM*	x	-37%	i
O=C(Nc1c(-c2ccc(Cl)cc2)[nH][nH]c1=O)c1ccccc1Cl	x	8%	i	1%	i
CCOc1ccc(-n2c(SCC(=O)c3ccc4ccccc4c3)nnc2-c2ccco2)cc1	x	x	i	x	x
COc1ccccc1N1CCN(C(=O)c2nn(-c3ccc(C)cc3)c(=O)n(C)c2=O)CC1	x	23%[9.22 µM]	i	x	i
Cc1ccc2c(C)c(C(=O)N3CCN(c4cnccn4)CC3)oc2c1C	-1%	13µM*	x	27%	i
CN(Cc1cnc2nc(N)nc(N)c2n1)c1ccc(C(=O)NC(CCC(=O)O)C(=O)O)cc1C(F)(F)F (centres undefined)	0%	0%	x	-2%	i
CC1(C)CC(=O)C(Sc2ccc(Br)cc2)=C(O)C1	1%	13µM*	i	25%	i
CCOC(=O)c1c(C)oc2cc(Br)c(O)c(Br)c12	-3%	13µM*	i	4%	i
CN(C)c1ccc(C=Nc2cnc3ccccc3c2)cc1	x	x	x	-2%	x
Oc1ccccc1-c1nc(/C=C/c2ccccc2Cl)nn1-c1ccccc1	x	25%	i	-6%	i
CC(C)C1C(=O)N(Cc2cn(CCC3OCCO3)nn2)CCS(=O)(=O)N1Cc1ccc(-c2ccc(F)cc2Cl)cc1 (centres undefined)	x	22µM*	u	u	i
COc1cc(CCC(=O)Nc2ccc(Cl)c(C(F)(F)F)c2)cc(OC)c1OC	-4%	20%	x	-6%	i
COc1ccc(NC(=O)CN(C)C(=O)c2cc3c(s2)CCCCC3)cc1	0%	28µM*	i	0%	i
SMILES	PTAP TSG101 blk	TDP-43 yeast inh	FUS yeast rescue	aSyn rescue	Abeta rescue
COc1ccc(-c2nc3c4ccccc4ccn3c2Cc2ccccc2C(F)(F)F)cc1OC	x	20µM*	u	17%	i
CCCOc1ccc(CN(C(=O)c2nc(SC(C)C)ncc2Cl)C2CCS(=O)(=O)C2)cc1 (centres undefined)	x	16%	35µM*	x	i
Cc1cc(NC(=O)N(C)CCc2c(C)nn(C)c2C)ccc1Br	x	22%	i	x	i
COc1cc(OC)c(OC)cc1/C=C/c1nccc2ccccc12	x	x	x	-17%	x
COc1ccc(CCNC(=S)NC(=O)c2cccc([N+](=O)[O-])c2)cc1OC	1%	13µM*	x	-1%	i
Cc1ccc(-n2ncc3c(NCCc4ccccc4)ncnc32)cc1C	x	u	i	x	i
COc1cc(C(=O)Nc2c(C(=O)Nc3ccccc3F)oc3ccccc23)cc(OC)c1OC	x	24%	i	x	i
OC(CN1C=CCc2ccccc21)c1ccc(Cl)cc1Cl (centres undefined)	x	x	x	-6%	x
COCC(=O)N1C[C@H]2CON(C)[C@H]2C[C@H]1c1cccc(-c2ccccc2OC)c1	x	0%	i	0%	i
CC(C)(C)OC(=O)CNC(=O)c1[nH]cnc1C(=O)NC1CCN(C(=O)OC(C)(C)C)CC1	-10%	4%	u	-1%	i
O=C1Nc2ccc(I)cc2C1=Cc1cc(Br)c(O)c(Br)c1	x	x	x	3.2µM*	x
CC1COC(=O)C(NNc2ccc(Cl)c(Cl)c2)=N1 (centres undefined)	-3%	3.5µM*	i	13%	i
CCOC(=O)c1noc2nc(C)n(Cc3ccc([N+](=O)[O-])cc3)c(=O)c12	x	16%	i	x	i
O=C(NCCc1ccc(Cl)cc1)C1(c2ccccc2)CC1	-4%	14µM*	i	16%	i
COc1ccc2c(c1)OC[C@H]1[C@H]2N2C(=O)c3cc(C)ccc3NC(=O)[C@@]2(C)[C@H]1c1ccccc1	-5%	u	i	4%	i
CCCC(=O)NC(=S)Nc1cccc(NC(=O)c2ccccc2Cl)c1	0%	11µM*	i	5%	i
CCc1c(C)sc(NC(=O)C2CC(c3c(F)cccc3Cl)=NO2)c1C#N (centres undefined)	2%	20µM*	i	0%	i
C=CCS(=O)(=O)c1nc2ccccc2s1	-4%	22µM*	i	0%	i[9.22 µM]
CCOc1ccc(/C=C/c2nc(C#N)c(Nc3ccc(OCC)cc3)o2)cc1	x	9%	i	x	i
CCOC(=O)c1ccc2c(c1)N(Cc1cc(C)ccc1C)C(=O)c1ccccc1S2(=O)=O	x	1%	i	x	i
COc1ccc(NC(=O)c2cnn(-c3ccc(F)cc3F)c2C2CCN(C(=O)OC(C)(C)C)CC2)cc1Cl	x	16%	13µM*	x	i
